Test results published in ChEMBL document CHEMBL3433997, “St. Jude Leishmania screening dataset” (2016).

Molecular target: Solute carrier family 2, facilitated glucose transporter member 1 (Homo sapiens) (UniProt P11166)
Assay: ST_JUDE_LEISH: Cytotoxicity at 2uM final concentration against transgenic Leishmania Mexicana promastigotes LmGLUT1 that are glucose transport deficient and complemented with the human glucose transporter GLUT1. Activity is measured by DNA content using SYBR green in vitro
Type: functional

Chain of Solute carrier family 2, facilitated glucose transporter member 1 (Homo sapiens) (P11166 whole entry): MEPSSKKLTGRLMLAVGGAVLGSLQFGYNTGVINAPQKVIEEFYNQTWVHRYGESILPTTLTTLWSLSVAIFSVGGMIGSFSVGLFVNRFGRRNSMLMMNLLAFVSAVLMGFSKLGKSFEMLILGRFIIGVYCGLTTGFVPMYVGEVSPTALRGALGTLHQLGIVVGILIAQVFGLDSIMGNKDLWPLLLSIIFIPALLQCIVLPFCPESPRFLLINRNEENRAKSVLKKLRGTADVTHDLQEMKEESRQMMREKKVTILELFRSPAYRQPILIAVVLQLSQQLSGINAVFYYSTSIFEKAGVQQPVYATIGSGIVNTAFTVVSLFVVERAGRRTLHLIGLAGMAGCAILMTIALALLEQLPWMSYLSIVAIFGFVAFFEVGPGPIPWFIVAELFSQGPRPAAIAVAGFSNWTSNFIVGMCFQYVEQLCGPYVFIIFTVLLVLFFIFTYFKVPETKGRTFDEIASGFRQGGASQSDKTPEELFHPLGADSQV

Going from `Nc1ccc(-c2ccc(NC(=O)Nc3cc(C(F)(F)F)ccc3F)cc2)cn1` to `COc1ccc2nc(-c3cc(-c4ccc(NC(=O)C(C)C)cc4)cnc3N)[nH]c2c1`, the inhibition rises from 7.37% to 20.8%.

Compared with `O=C(/C=C/c1ccc(Cl)c(Cl)c1)NCCCCCCN1CCCN(C(=O)Nc2cccc(C(F)(F)F)c2)CC1`, `Cc1cc(OCCCN2CCCCC2)ccc1NC(=O)COc1ccc(Cl)cc1C(=O)c1cc(C#N)cc(C(F)(F)F)c1` is lower in inhibition: 5.59% for the first, 4.63% for the second.

Compared with `COc1ccccc1CN1CCC(NC(=O)c2ccc(-c3cccc(C(F)(F)F)c3)s2)CC1`, `COc1ccc2nccc([C@@H](O)CN3CCC(NC(=O)c4cccc(-c5cc(C)no5)c4)CC3)c2c1` is lower in inhibition: 3.7% for the first, 1.35% for the second.

Compared with `CN(C)C(=O)CN1CCN(c2ncnc(N3CCc4c([nH]c5ccccc45)[C@@H]3c3ccc4c(c3)CCO4)n2)CC1`, `Cc1cc2ccccc2n1CC(=O)N1CC(C(=O)N2CCCCC2)Oc2ccccc21` (centres undefined) is lower in inhibition: 4.28% for the first, -0.25% for the second.

Going from `CCCNC(=O)c1ccc(N2CCC(c3ccccc3C)CC2)nc1` to `Cc1ccc(C)c(C2CCN(CCCCNC(=O)c3ccc(NC(=O)c4ccc(Cl)cc4)cc3)CC2)c1`, the inhibition falls from 0.89% to -1.18%.

Going from `Cc1ccc(F)cc1S(=O)(=O)Nc1ccc(CCN2CCC(N3CCCCC3)CC2)cc1` to `Cc1c(Cl)cccc1S(=O)(=O)N1CCCCC(c2ccc(C(F)(F)F)cc2)=N1`, the inhibition falls from 0.5% to 0.39%.

Compared with `Cc1ccc(Nc2nccc(NCC(O)c3cccc(F)c3)n2)cc1` (centres undefined), `Brc1cccc(Nc2nccc(Nc3ccc(Oc4ccccc4)cc3)n2)c1` is higher in inhibition: 0.93% for the first, 6.01% for the second.

First: COc1cc2c(Nc3ccc(NC(=O)c4ccccc4)cc3)ncnc2cc1OCCCN1CCOCC1
Second: c1ccc(COc2ccc(Nc3ncnc4cnc(-c5ccc(CNc6cccnc6)o5)cc34)cc2)cc1
The inhibition of the first is lower: 3.25% for the first, 3.94% for the second.

Compared with `COc1ccc(-c2ccccc2OCCCNc2nc(NCCc3ccc(O)cc3)nc(N3CCNCC3)n2)cc1`, `O=C(NC1CCCCC1)N(Cc1cccc(-c2ccc(CNCCc3ccccc3)cc2)c1)C1CCN(Cc2ccccc2)CC1` is higher in inhibition: 1.12% for the first, 6.68% for the second.

Compared with `O=c1cc(NCCCNCc2ccc(Cl)c(Cl)c2)[nH]c2ccc(Oc3ccccc3)cc12`, `Fc1cccc(Nc2nc(NCc3ccc(Cl)c(Cl)c3)nc(Nc3cccc(F)c3)n2)c1` is higher in inhibition: -1.41% for the first, 11.7% for the second.

Going from `O=C(Nc1ccc(-c2oc(C(=O)NCCc3cccc(Cl)c3)cc2-c2ccncc2)cc1)Nc1cccc(Cl)c1` to `CC(=O)N(C)c1ccc(C(=O)Nc2cccc(-c3cccc(-c4nc5cc(C(F)(F)F)ccc5[nH]4)c3)c2)cc1`, the inhibition rises from 0.9% to 8.18%.

First: Cc1nc(C)c(-c2ccc(-c3ccc(F)cc3)cc2)c(O)c1Br
Second: Cc1ccc(-c2cnc(N)c3cc(-c4ccnc(N)n4)ccc23)cc1
The inhibition of the first is higher: 0.18% for the first, -0.17% for the second.

First: COC(=O)c1cccc(CNCc2cccc(-c3cccc(-c4nc5cccc(C)c5[nH]4)c3)c2)c1
Second: FC(F)(F)c1ccc2[nH]c(-c3cccc(-c4cccc(CNCc5cnn(-c6ccccc6)n5)c4)c3)nc2c1
The inhibition of the first is higher: 9.22% for the first, 5.47% for the second.

First: CCOC(=O)c1c(NC(=O)c2ccccc2)sc2c(O)c(CNC3CCCCC3)ccc12
Second: C#Cc1cccc(NC(=O)[C@H](CC2CCCCC2)Nc2ccc(C#N)c3ccccc23)c1
The inhibition of the first is lower: -1.14% for the first, 2.22% for the second.

First: N=C(N)NC(=O)Nc1cc(Br)c(Br)c(Br)c1
Second: CCCN1CCN(CC(O)CNC(=O)Nc2ccc(Cl)cc2)CC1 (centres undefined)
The inhibition of the first is higher: 3.42% for the first, 2.81% for the second.

Compared with `N#CCCN1CCN(Cc2cccc(-c3ccc(-c4nc5ccccc5[nH]4)cc3)c2)CC1`, `CCN(CC)CCN(Cc1ccc(-c2ccc(C(F)(F)F)cc2)cc1)C(=O)Cn1c(CCc2ccc(F)c(C#N)c2)nc(=O)c2ccccc21` is higher in inhibition: 2.32% for the first, 6.73% for the second.

Compared with `CC(C)OC(=O)c1ccc(NC(=O)N[C@@H](Cc2ccc(O)cc2)C(=O)NC2CC3CCC(C2)N3Cc2ccccc2)cc1` (some centres undefined), `CC(C)Sc1nc2c(c(=O)n1Cc1ccco1)C1(CCCCC1)Cc1ccccc1-2` is lower in inhibition: 5.85% for the first, 2.09% for the second.

Compared with `CCc1cc2c(Sc3nnc(N)s3)ncnc2s1`, `Cc1nn(C)cc1C(C)Nc1nncc(-c2ccc(C(F)(F)F)cc2)n1` (centres undefined) is lower in inhibition: 2.44% for the first, 2.34% for the second.

First: NC1=NC2(CCCCC2)N(OCCCCCCN2C(=O)c3ccccc3C2=O)C(N)=N1
Second: CCN(CC)CCCC(C)N=c1cc(C=Cc2ccccc2Cl)[nH]c2cc(Cl)ccc12 (centres undefined)
The inhibition of the first is higher: 12.9% for the first, 3.06% for the second.

In the case of `CC1=C(C(=O)Nc2cc3cn[nH]c3cc2F)C(c2ccc(Cl)c(NS(C)(=O)=O)c2)CC(=O)N1` (centres undefined), the inhibition is reported as -2.07%.
